# Test results published in PubChem BioAssay (NCI).
# About 83,000 compounds went through this panel and 20% of them were active in at least one assay; those are over-represented in the sample as a whole.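 Single-dose data. Exposure time 48 hours. Values below 10 considered active.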 Active and inactive are the calls of the source.
# Test system: HOP-62 NSCLC
# Experiment: NCI-60 one-dose screen, 48 h (100 = growth as untreated, 0 = no growth, -100 = all killed)
# Conditions: 10 µM unless noted
row,SMILES,growth
1,C=C1C(=O)O[C@H]2[C@H]1CC/C(COC(=O)C(=O)c1c[nH]c3ccccc13)=C\CC[C@@]1(C)O[C@@H]21,2.66% (active)
2,S=C(c1ccc2c(c1)OCO2)N1CCN(c2ccccc2Cl)CC1,102% (inactive)
3,CC(C)(C)CC(C)(C)Nc1c(-c2ccncc2)nc2cnccn12,104% (inactive)
4,COCCN(C(=O)c1ccc(F)cc1F)c1c(N)n(Cc2ccccc2)c(=O)[nH]c1=O,103% (inactive)
5,Cc1ccc(N(C(=O)CCc2c[nH]c3ccccc23)[C@H](C(=O)Nc2ccc(Cl)cc2)c2cccc([N+](=O)[O-])c2)cc1,68% (inactive)
6,COC(=O)c1c2c(c(C)[n+]([O-])c1C)C(=O)C(NCc1ccc(F)cc1)=CC2=O,48.2% (inactive)
7,COc1ccc(Cl)cc1NC(=O)C(Br)C(Br)C(=O)O (centres undefined),56.6% (inactive)
8,O=C1Nc2ccccc2/C1=C/c1cn(C(=O)c2c(Cl)cccc2Cl)c2ccccc12,88.8% (inactive)
9,COC(=O)/C=C1\S/C(=N\NS(=O)(=O)c2ccc(C)cc2)N(c2ccccc2)C1=O,99.4% (inactive)
10,CCCCCCCC/C=C\CCCCCCCCOc1ccccc1CC(=O)NCC[N+](C)(C)C,37% (inactive)
11,NC(=S)Nc1cccc(O)c1,89.8% (inactive)
12,CCCCCS(=O)(=O)Nc1ccc(C(=O)O)cc1,98.2% (inactive)
13,CCCCCCCCCOc1c(OC)cc(C2CC(=O)Nc3c2c(C)nn3-c2nc3ccccc3[nH]2)cc1OC (centres undefined),-32.9% (active)
14,C=C1C(=O)O[C@H]2[C@H]1CC/C(CNC(=O)/C=C/c1ccc(Cl)cc1Cl)=C\CC[C@@]1(C)O[C@@H]21,17.2% (inactive)
15,NNC(=O)c1nc(N)n(-c2ccc(S(N)(=O)=O)cc2)n1,90.6% (inactive)
16,C(=N\Nc1ncc(-c2cc3cc4c(cc3o2)OCO4)s1)/c1ccco1,62.1% (inactive)
17,O=C(/C=C/c1cccc(O)c1)c1cccc(-n2cc(-c3ccc4ccccc4c3)[nH]c2=O)c1,-20.9% (active)
18,COc1cc(Cn2ncc3ccc(NC(=O)c4cc5ccccc5oc4=N)cc32)cc(OC)c1OC,64.9% (inactive)
19,O=C(CC(SCc1ccccc1)c1ccccc1)c1ccccc1 (centres undefined),91.7% (inactive)

row,SMILES,growth
1,CCOc1ccccc1-c1cc(-c2cccs2)c(C#N)c(=O)[nH]1,81.5% (inactive)
2,N#CC1=C(NC=O)Oc2c(ccc3ccccc23)C1c1ccccc1 (centres undefined),21.1% (inactive)
3,COc1cc(C2CC(c3cc(OC)c(OCCCOc4ccc(-n5c(/C=C/c6ccccc6)nc6ccccc6c5=O)cc4)c(OC)c3)=NO2)cc(OC)c1OC (centres undefined),122% (inactive)
4,O=C1Nc2ccc(F)cc2C12Nc1cc(Cl)ccc1S2 (centres undefined),111% (inactive)
5,CCN(CC)CCN1C(=O)c2c(c(C)c3c(oc4cc(O)ccc43)c2C)C1=O,93.1% (inactive)
6,O=C(O)c1ccc2c(c1Cl)C(=O)c1ccccc1C2=O,82.5% (inactive)
7,CN(c1ccccc1)c1ccc2c(c1)OCCC21CC1Nc1cnccc1C(=O)O (centres undefined),63.2% (inactive)
8,CC1O[C@@H](OC2[C@H](OC(=O)/C=C/c3ccc(O)c(O)c3)C(COC3O[C@H](C)C(O)C(O)[C@@H]3O)O[C@@H](OCCc3ccc(O)c(O)c3)[C@H]2O)[C@@H](O)C(O)[C@H]1O (some centres undefined),103% (inactive)
9,O=C(CSc1nnc(-c2ccc(NC(=O)c3cccnc3)cc2)o1)Nc1cccc(Br)c1,99.2% (inactive)
10,CCN1C(=O)N(CC)C2Nn3c(s/c(=C\c4ccc(Cl)cc4Cl)c3=O)=NC21 (centres undefined),72.3% (inactive)
11,COc1ccc(/C=N/C2=C(C#N)C(c3ccc(OC)cc3)c3ccc4ccccc4c3O2)cc1 (centres undefined),67% (inactive)
12,CCOC(=O)C/C(C)=N\NC(=O)c1ccncc1,97.7% (inactive)
13,COC(=O)[C@H](CSC)N(C)C(=O)[C@@H]1CSSC[C@@H](NC(=O)c2nc3ccccc3cc2O)C(=O)NCC(=O)N1C,82.2% (inactive)
14,COc1ccc2[nH]c(O)c(C(=Nc3ccc(N(C)C(=O)CN4CCN(C)CC4)cc3)c3ccccc3)c2c1,23.5% (inactive)
15,O=[N+]([O-])c1ccc(N2c3ccncc3Sc3ccncc32)cc1,104% (inactive)
16,COc1ccc(CNC(=O)C(O)C(Cc2ccccc2)NC(=O)c2[nH]c3ccccc3c(=O)c2C)cc1OC (centres undefined),102% (inactive)
17,N#C/C(=C/C=C/c1cccc(Cl)c1)S(=O)c1ccccc1 (centres undefined),-17.4% (active)
18,COC(=O)[C@]12CC[C@@H](C)[C@H](C)[C@@H]1C1=CC[C@@H]3[C@@]4(C)C(C=O)=C[C@@](C)(COC(C)=O)C4=CC[C@@]3(C)[C@]1(C)CC2,-7.82% (active)

# Test system: NCI-H460 lung
# Experiment: as above
# Conditions: 10 µM unless noted
row,SMILES,growth
1,C=C1C(=O)O[C@H]2[C@H]1CC/C(COC(=O)C(=O)c1c[nH]c3ccccc13)=C\CC[C@@]1(C)O[C@@H]21,6.72% (active)
2,S=C(c1ccc2c(c1)OCO2)N1CCN(c2ccccc2Cl)CC1,102% (inactive)
3,CC(C)(C)CC(C)(C)Nc1c(-c2ccncc2)nc2cnccn12,105% (inactive)
4,COCCN(C(=O)c1ccc(F)cc1F)c1c(N)n(Cc2ccccc2)c(=O)[nH]c1=O,116% (inactive)
5,Cc1ccc(N(C(=O)CCc2c[nH]c3ccccc23)[C@H](C(=O)Nc2ccc(Cl)cc2)c2cccc([N+](=O)[O-])c2)cc1,98.2% (inactive)
6,COC(=O)c1c2c(c(C)[n+]([O-])c1C)C(=O)C(NCc1ccc(F)cc1)=CC2=O,11.5% (inactive)
7,COc1ccc(Cl)cc1NC(=O)C(Br)C(Br)C(=O)O (centres undefined),111% (inactive)
8,O=C1Nc2ccccc2/C1=C/c1cn(C(=O)c2c(Cl)cccc2Cl)c2ccccc12,71.2% (inactive)
9,COC(=O)/C=C1\S/C(=N\NS(=O)(=O)c2ccc(C)cc2)N(c2ccccc2)C1=O,104% (inactive)
10,CCCCCCCC/C=C\CCCCCCCCOc1ccccc1CC(=O)NCC[N+](C)(C)C,23.8% (inactive)
11,NC(=S)Nc1cccc(O)c1,104% (inactive)
12,CCCCCS(=O)(=O)Nc1ccc(C(=O)O)cc1,104% (inactive)
13,CCCCCCCCCOc1c(OC)cc(C2CC(=O)Nc3c2c(C)nn3-c2nc3ccccc3[nH]2)cc1OC (centres undefined),-23.4% (active)
14,C=C1C(=O)O[C@H]2[C@H]1CC/C(CNC(=O)/C=C/c1ccc(Cl)cc1Cl)=C\CC[C@@]1(C)O[C@@H]21,2.98% (active)
15,NNC(=O)c1nc(N)n(-c2ccc(S(N)(=O)=O)cc2)n1,105% (inactive)
16,C(=N\Nc1ncc(-c2cc3cc4c(cc3o2)OCO4)s1)/c1ccco1,13.3% (inactive)
17,O=C(/C=C/c1cccc(O)c1)c1cccc(-n2cc(-c3ccc4ccccc4c3)[nH]c2=O)c1,-9.23% (active)
18,COc1cc(Cn2ncc3ccc(NC(=O)c4cc5ccccc5oc4=N)cc32)cc(OC)c1OC,91% (inactive)
19,O=C(CC(SCc1ccccc1)c1ccccc1)c1ccccc1 (centres undefined),103% (inactive)

row,SMILES,growth
1,CCOc1ccccc1-c1cc(-c2cccs2)c(C#N)c(=O)[nH]1,93.8% (inactive)
2,N#CC1=C(NC=O)Oc2c(ccc3ccccc23)C1c1ccccc1 (centres undefined),19.9% (inactive)
3,COc1cc(C2CC(c3cc(OC)c(OCCCOc4ccc(-n5c(/C=C/c6ccccc6)nc6ccccc6c5=O)cc4)c(OC)c3)=NO2)cc(OC)c1OC (centres undefined),113% (inactive)
4,O=C1Nc2ccc(F)cc2C12Nc1cc(Cl)ccc1S2 (centres undefined),89.5% (inactive)
5,CCN(CC)CCN1C(=O)c2c(c(C)c3c(oc4cc(O)ccc43)c2C)C1=O,-69% (active)
6,O=C(O)c1ccc2c(c1Cl)C(=O)c1ccccc1C2=O,102% (inactive)
7,CN(c1ccccc1)c1ccc2c(c1)OCCC21CC1Nc1cnccc1C(=O)O (centres undefined),45.7% (inactive)
8,CC1O[C@@H](OC2[C@H](OC(=O)/C=C/c3ccc(O)c(O)c3)C(COC3O[C@H](C)C(O)C(O)[C@@H]3O)O[C@@H](OCCc3ccc(O)c(O)c3)[C@H]2O)[C@@H](O)C(O)[C@H]1O (some centres undefined),109% (inactive)
9,O=C(CSc1nnc(-c2ccc(NC(=O)c3cccnc3)cc2)o1)Nc1cccc(Br)c1,103% (inactive)
10,CCN1C(=O)N(CC)C2Nn3c(s/c(=C\c4ccc(Cl)cc4Cl)c3=O)=NC21 (centres undefined),16.4% (inactive)
11,COc1ccc(/C=N/C2=C(C#N)C(c3ccc(OC)cc3)c3ccc4ccccc4c3O2)cc1 (centres undefined),75.6% (inactive)
12,CCOC(=O)C/C(C)=N\NC(=O)c1ccncc1,103% (inactive)
13,COC(=O)[C@H](CSC)N(C)C(=O)[C@@H]1CSSC[C@@H](NC(=O)c2nc3ccccc3cc2O)C(=O)NCC(=O)N1C,59.1% (inactive)
14,COc1ccc2[nH]c(O)c(C(=Nc3ccc(N(C)C(=O)CN4CCN(C)CC4)cc3)c3ccccc3)c2c1,15.3% (inactive)
15,O=[N+]([O-])c1ccc(N2c3ccncc3Sc3ccncc32)cc1,122% (inactive)
16,COc1ccc(CNC(=O)C(O)C(Cc2ccccc2)NC(=O)c2[nH]c3ccccc3c(=O)c2C)cc1OC (centres undefined),103% (inactive)
17,N#C/C(=C/C=C/c1cccc(Cl)c1)S(=O)c1ccccc1 (centres undefined),-22.1% (active)
18,COC(=O)[C@]12CC[C@@H](C)[C@H](C)[C@@H]1C1=CC[C@@H]3[C@@]4(C)C(C=O)=C[C@@](C)(COC(C)=O)C4=CC[C@@]3(C)[C@]1(C)CC2,-29.1% (active)
